Assay results taken from the supplement of paper PMC7366291.
Where a name gives a salt, the structure may show the parent alone. ± gives the standard deviation or the standard deviation of the averaged measurements.

How the values were obtained:
Conditions in all cases: 25 µM; exposure: 24-48 hpf
[1] = tested on: Danio rerio Tg(wt1b:EGFP) embryo, pronephros; test: glomerular separation, fold change vs DMSO control; higher = glomeruli further apart (abnormal)
Outline: (§1)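 Each feature value is a fold change relative to the mean of same-day DMSO-treated embryos. Embryos of the Tg(wt1b:EGFP) zebrafish line, dechorionated, received 25 μM compound in 0.5% DMSO from 24 to 48 hpf at 28.5°C, in HEPES-buffered E3 with 0.003% PTU. Distances and angles were computed by a Fiji macro from 16 manually set reference points on maximum projections of dorsal pronephros images, and values beyond 2 SD of the feature mean were removed.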

[2] = tested on: Danio rerio Tg(wt1b:EGFP) embryo, pronephros; test: glomerular width (mean of left and right), fold change vs DMSO control; higher = wider glomerulus
Outline: as §1

[3] = tested on: Danio rerio Tg(wt1b:EGFP) embryo, pronephros; test: fraction of imaged embryos annotated as normal kidney; higher = less nephrotoxic; extreme values may be limits of the assay
Outline: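 From 24 to 48 hpf at 28.5°C, dechorionated Tg(wt1b:EGFP) zebrafish embryos in 12-well plates were kept in 5 mM HEPES-buffered E3 with 0.003% PTU, 0.5% DMSO and 25 μM compound. Pronephroi were imaged by widefield fluorescence at 470 nm and judged by eye from maximum projections. Reported is the proportion of embryos per treatment in the normal-kidney category.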

[4] = tested on: Danio rerio Tg(wt1b:EGFP) embryo, pronephros; test: pronephric angle neck segment to proximal convoluted tubule (mean of left and right), fold change vs DMSO control; higher = larger pronephric angle
Outline: as §1

Nc1nc(O)c2ncn(CCC(CO)CO)c2n1 [Penciclovir] was tested, and the glomerular separation [1] was 0.817 ± 0.31, the glomerular width [2] was 1.01 ± 0.019 and the “fraction of imaged embryos annotated as normal kidney” value (shortened to “fraction of imaged embryos annotated”) [3] was 0.917. For the same compound, the “pronephric angle neck segment” value [4] was 0.964 ± 0.05.
With Cc1cnc(C(=O)NCCc2ccc(S(=O)(=O)NC(=O)NC3CCCCC3)cc2)cn1 [Glipizide] the glomerular separation [1] was 0.984 ± 0.34, the glomerular width [2] was 1.056 ± 0.0043 and the “fraction of imaged embryos annotated” value [3] was 0.833. For the same compound, the “pronephric angle neck segment” value [4] was 0.944 ± 0.021.
With CC[C@H]1OC(=O)[C@H](C)[C@@H](O[C@H]2C[C@@](C)(OC)[C@@H](O)[C@H](C)O2)[C@H](C)[C@@H](O[C@@H]2O[C@H](C)C[C@H](N(C)C)[C@H]2O)[C@](C)(O)C[C@@H](C)[C@@H]2N[C@@H](COCCOC)O[C@H]([C@H]2C)[C@]1(C)O [Dirithromycin] the glomerular separation [1] was 1 ± 0.51, the glomerular width [2] was 0.964 ± 0.041 and the “fraction of imaged embryos annotated” value [3] was 1. For the same compound, the “pronephric angle neck segment” value [4] was 0.981 ± 0.065.
In the case of CO/N=C(\C(=O)N[C@@H]1C(=O)N2C(C(=O)O)=C(C[N+]3(C)CCCC3)CS[C@H]12)c1csc(N)n1 [Cefepime hydrochloride], the glomerular separation [1] is reported as 0.845 ± 0.26, the glomerular width [2] is reported as 1.01 ± 0.018 and the “fraction of imaged embryos annotated” value [3] is reported as 0.917. The “pronephric angle neck segment” value [4] was 0.9786 ± 0.003.
NS(=O)(=O)c1cc(C(=O)O)c(NCc2ccco2)cc1Cl [Furosemide] was tested, and the glomerular separation [1] was 0.867 ± 0.13, the glomerular width [2] was 0.959 ± 0.097 and the “fraction of imaged embryos annotated” value [3] was 0.818. The “pronephric angle neck segment” value [4] was 1.015 ± 0.01.
In the case of Nc1nc(N)nc(-c2cc(Cl)ccc2Cl)n1 [Irsogladine maleate], the glomerular separation [1] is reported as 1.11 ± 0.39, the glomerular width [2] is reported as 0.976 ± 0.016 and the “fraction of imaged embryos annotated” value [3] is reported as 0.909. The “pronephric angle neck segment” value [4] was 1.07 ± 0.029.
With COCCOC(=O)C1=C(C)NC(C)=C(C(=O)OC(C)C)C1c1cccc([N+](=O)[O-])c1 (stereo not drawn) [Nimodipine] the glomerular separation [1] was 1.64 ± 1.1, the glomerular width [2] was 0.786 ± 0.066 and the “fraction of imaged embryos annotated” value [3] was 0.5. For the same compound, the “pronephric angle neck segment” value [4] was 0.954 ± 0.049.
With Nc1nc2c(ncn2COCCO)c(=O)[nH]1 [Acyclovir] the glomerular separation [1] was 1.05 ± 0.49, the glomerular width [2] was 1.06 ± 0.041 and the “fraction of imaged embryos annotated” value [3] was 0.583. For the same compound, the “pronephric angle neck segment” value [4] was 0.888 ± 0.022.
In the case of O=C1c2c(O)ccc(O)c2C(=O)c2c(NCCNCCO)ccc(NCCNCCO)c21 [Mitoxantrone dihydrochloride], the glomerular separation [1] is reported as 1.13 ± 0.46, the glomerular width [2] is reported as 1.03 ± 0.063 and the “fraction of imaged embryos annotated” value [3] is reported as 0.667. For the same compound, the “pronephric angle neck segment” value [4] was 1.07 ± 0.1.
With CCc1c(C)[nH]c2c1C(=O)C(CN1CCOCC1)CC2 (stereo not drawn) [Molindone hydrochloride] the glomerular separation [1] was 0.897 ± 0.23, the glomerular width [2] was 1 ± 0.018 and the “fraction of imaged embryos annotated” value [3] was 0.833. For the same compound, the “pronephric angle neck segment” value [4] was 0.956 ± 0.0018.
In the case of C[C@]1(Cn2ccnn2)[C@H](C(=O)O)N2C(=O)C[C@H]2S1(=O)=O [Tazobactam], the glomerular separation [1] is reported as 0.923 ± 0.63, the glomerular width [2] is reported as 1.07 ± 0.018 and the “fraction of imaged embryos annotated” value [3] is reported as 0.75. The “pronephric angle neck segment” value [4] was 0.985 ± 0.018.
With NC12CC3CC(CC(C3)C1)C2 [Adamantamine fumarate] the glomerular separation [1] was 0.809 ± 0.31, the glomerular width [2] was 1.07 ± 0.033 and the “fraction of imaged embryos annotated” value [3] was 0.917. The “pronephric angle neck segment” value [4] was 1.03 ± 0.013.
COc1ccc(-c2cc(=S)ss2)cc1 [Anethole-trithione] was tested, and the glomerular separation [1] was 1.04 ± 0.42, the glomerular width [2] was 0.886 ± 0.027 and the “fraction of imaged embryos annotated” value [3] was 0.909. For the same compound, the “pronephric angle neck segment” value [4] was 1.04 ± 0.066.
C[C@H](CS)C(=O)N1CCC[C@H]1C(=O)O [Captopril] was tested, and the glomerular separation [1] was 1 ± 0.45, the glomerular width [2] was 1.01 ± 0.042 and the “fraction of imaged embryos annotated” value [3] was 1. For the same compound, the “pronephric angle neck segment” value [4] was 1.02 ± 0.09.
In the case of O=C1c2ccccc2C(=O)C1c1ccccc1 [Phenindione], the glomerular separation [1] is reported as 1.02 ± 0.37, the glomerular width [2] is reported as 1.07 ± 0.052 and the “fraction of imaged embryos annotated” value [3] is reported as 0.75. For the same compound, the “pronephric angle neck segment” value [4] was 0.919 ± 0.013.
With C[N+](C)(C)CCOC(N)=O [Carbachol] the glomerular separation [1] was 0.868 ± 0.25, the glomerular width [2] was 1 ± 0.013 and the “fraction of imaged embryos annotated” value [3] was 0.667. For the same compound, the “pronephric angle neck segment” value [4] was 1.01 ± 0.047.
In the case of N#Cc1cc(NC(=O)C(=O)O)c(Cl)c(NC(=O)C(=O)O)c1 [Lodoxamide], the glomerular separation [1] is reported as 1.24 ± 0.55, the glomerular width [2] is reported as 0.9808 ± 0.0037 and the “fraction of imaged embryos annotated” value [3] is reported as 0.917. For the same compound, the “pronephric angle neck segment” value [4] was 1.05 ± 0.059.
With CC(NCCc1ccc(O)cc1)C(O)c1ccc(O)cc1 (stereo not drawn) [Ritodrine hydrochloride] the glomerular separation [1] was 1.03 ± 0.28, the glomerular width [2] was 0.952 ± 0.012 and the “fraction of imaged embryos annotated” value [3] was 0.833. For the same compound, the “pronephric angle neck segment” value [4] was 1.038 ± 0.0019.
With CCOC(=O)[N-]c1c[n+](N2CCOCC2)no1 [Molsidomine] the glomerular separation [1] was 0.9 ± 0.41, the glomerular width [2] was 0.9963 ± 0.0028 and the “fraction of imaged embryos annotated” value [3] was 0.833. The “pronephric angle neck segment” value [4] was 0.982 ± 0.013.
For Cc1cc(NS(=O)(=O)c2ccc(N)cc2)no1 [Sulfamethoxazole], the glomerular separation [1] was 0.872 ± 0.23, the glomerular width [2] was 1.05 ± 0.026 and the “fraction of imaged embryos annotated” value [3] was 0.833. The “pronephric angle neck segment” value [4] was 0.9977 ± 0.0021.
In the case of CC(C)NCC(O)COc1cccc2[nH]ccc12 (stereo not drawn) [Pindolol], the glomerular separation [1] is reported as 0.674 ± 0.2, the glomerular width [2] is reported as 0.901 ± 0.021 and the “fraction of imaged embryos annotated” value [3] is reported as 0.909. The “pronephric angle neck segment” value [4] was 0.984 ± 0.025.
In the case of NNCCc1ccccc1 [Phenelzine sulfate], the glomerular separation [1] is reported as 0.964 ± 0.27, the glomerular width [2] is reported as 1.04 ± 0.016 and the “fraction of imaged embryos annotated” value [3] is reported as 0.833. The “pronephric angle neck segment” value [4] was 0.93 ± 0.067.
O=C1CN(/N=C/c2ccc(-c3ccc([N+](=O)[O-])cc3)o2)C(=O)N1 [Dantrolene sodium salt] was tested, and the glomerular separation [1] was 1.46 ± 0.66, the glomerular width [2] was 0.974 ± 0.084 and the “fraction of imaged embryos annotated” value [3] was 0.833. The “pronephric angle neck segment” value [4] was 1.02 ± 0.016.
With C#C[C@]1(O)CC[C@H]2[C@@H]3CCC4=CC(=O)CC[C@@H]4[C@H]3CC[C@@]21CC [Norgestrel-(-)-D] the glomerular separation [1] was 0.798 ± 0.23, the glomerular width [2] was 1.016 ± 0.0075 and the “fraction of imaged embryos annotated” value [3] was 1. For the same compound, the “pronephric angle neck segment” value [4] was 1.03 ± 0.013.
With N[C@@H]1CONC1=O [D-cycloserine] the glomerular separation [1] was 0.796 ± 0.24, the glomerular width [2] was 0.976 ± 0.075 and the “fraction of imaged embryos annotated” value [3] was 0.75. For the same compound, the “pronephric angle neck segment” value [4] was 0.9921 ± 0.0046.
With CCCc1ncc(C[n+]2ccccc2C)c(N)n1 [Amprolium hydrochloride] the glomerular separation [1] was 1.14 ± 0.19, the glomerular width [2] was 0.936 ± 0.042 and the “fraction of imaged embryos annotated” value [3] was 1. The “pronephric angle neck segment” value [4] was 1 ± 0.018.
CC(=O)[C@H]1CC[C@H]2[C@@H]3CCC4=CC(=O)CC[C@]4(C)[C@H]3CC[C@]12C [Progesterone] was tested, and the glomerular separation [1] was 3.48 ± 3.4, the glomerular width [2] was 0.873 ± 0.086 and the “fraction of imaged embryos annotated” value [3] was 0.364. For the same compound, the “pronephric angle neck segment” value [4] was 1.2 ± 0.12.
